Source: PubChem BioAssay (EPA / NIEHS)
Where a structure was tested more than once in an assay, its records may differ in their call. Activity calls are given as the source filed them. How the source made its calls: active means hit-call score of the fitted dose curve at least 0.9, where 1 is the maximum; inactive means score below 0.9.

Read-out: Cytochrome P450 2C19 (Homo sapiens) (UniProt P33261)
Assay: LTEA_HepaRG_CYP2C19: Life Technologies and Expression Analysis (LTEA) Assay for CYP2C19 using HepaRG (AID 2283482)
Conditions: mRNA level, 48 h; actives raise or lower the signal
Description: LTEA_HepaRG is a cell based, multiplexed-readout assay that uses HepaRG, a human liver cell line, with measurements taken at 48 hours after chemical dosing on a 96-well plate.LTEA_HepaRG_CYP2C19 is one of 102 assay component(s) measured in the LTEA HepaRG cell culture assay. It is a marker of NR mediated metabolism.Data from the assay component LTEA_HepaRG_CYP2C19 was analyzed into 1 endpoint. This assay endpoint, LTEA_HepaRG_CYP2C19, was analyzed with bidirectional fitting relative to DMSO as the negative control and baseline of activity. Using a type of inducible reporter, measures of mRNA induction for gain or loss-of-signal activity can be used to understand regulation of transcription factor activity. To generalize the intended target to other relatable targets, this assay endpoint is annotated to the cyp intended target family, where the subfamily is xenobiotic metabolism.
A total of 1060 chemcials from the ToxCast library were tested in eight-point concentration-response experiments. Cell culture and cytotoxicity assays were conducted at Thermo Fisher Scientific's Custom Services facility (Madison, WI). A single lot of human HepaRG cells (Thermo Fisher Scientific, Frederick, MD) was used for the cell culture experiments. 96-well format collagen type I coated plates of human HepaRG cells were prepared using established methods. Briefly, cryopreserved HepaRG cells were thawed, plated at a density of approximately 100,000 cells/well in HepaRG Thaw, Plate, and General Purpose media (HPRG770, Thermo Fisher Scientific), and incubated for 48 hours. 0.5% DMSO was selected as vehicle control to balance the requisite need of DMSO in HepaRG cultures to maintain differentiation (for example, baseline metabolism, proportions of hepatocytes vs. cholangiocytes), while enabling further hepatic receptor pathway activation (for example, PXR and CAR) in response to chemical exposure. 48 hours after plating, the culture medium was replaced with HepaRG Serum-Free Incudtion Media. Cells were exposed to each test chemical in duplicate and maintained in CO2 incubators for another 48 hours. Chemical plates were thawed to room temperature and 200x concentrations of treatment groups were prepared. 8-point conentration-reponse curves were made with the highest exposure at 100 uM, followed by half-log dilutions, all in 0.5% DMSO. Each test plate contained variouse controls, induction positive controls (1mM phenobarbital), cytotoxicity positive controls ([…] aflatoxin B1), vehicle controls (0.5% DMSO), and total lysis controls (0.5% DMSO). Cell morphology images were taken using an Essen IncuCyte FLR automated microscope, with six 96-well plates imaged in about 24 minutes. Images were captured and exported and JPEG files. Spent culture media was transfered to black-well plates for the LDH assay, and remaining media was sorted at -80 C for later use. Cells were treated with RLT buffer and frozen until shipped for gene expression analysis. Total RNA was isolated from the cell suspension in 75 uL of Buffer RLT (Qiagen, Germantown, MD 20874) by Quintiles/Expression Analysis (Durham, NC) using a custom isolation procedure. Total RNA from each plate well was transferred to a preamplification plate. Fluidigm's 96.96 Dynamic ArrayTM (Fluidigm, Amsterdam, the Netherlands) technology was used for gene expression analyses by quantitative reverse transcription polymerase chain reaction (qRT-PCR, performed by Quintiles/Expression Analysis, Durham, NC)89. Standard TaqManTM Assays (Applied Biosystems/ThermoFisher Scientific, Foster City, CA) were used to assess the expression of 93 genes selected based on their selectivity and sensitivity to important hepatic receptors known to be modulated by environmental chemicals; importance in human hepatocyte functionality; and hepatotoxicity. […]

Cytochrome P450 2C19 (Homo sapiens), sequence (P33261 whole entry, looked up): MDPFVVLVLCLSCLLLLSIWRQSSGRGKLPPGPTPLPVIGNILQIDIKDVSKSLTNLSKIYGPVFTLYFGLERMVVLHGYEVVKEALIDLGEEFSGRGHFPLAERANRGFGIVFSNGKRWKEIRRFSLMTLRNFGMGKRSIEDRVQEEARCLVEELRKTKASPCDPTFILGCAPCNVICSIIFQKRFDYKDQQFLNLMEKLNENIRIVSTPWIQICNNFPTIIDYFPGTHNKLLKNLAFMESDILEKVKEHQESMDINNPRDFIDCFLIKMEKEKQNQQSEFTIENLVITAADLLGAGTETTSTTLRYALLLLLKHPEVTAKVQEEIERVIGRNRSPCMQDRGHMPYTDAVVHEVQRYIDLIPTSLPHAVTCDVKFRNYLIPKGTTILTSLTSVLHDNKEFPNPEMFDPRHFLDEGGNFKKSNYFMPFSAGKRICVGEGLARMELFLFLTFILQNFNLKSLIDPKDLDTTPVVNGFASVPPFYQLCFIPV

Structure (SMILES)	AC50	outcome
S=C([S-])NCCNC(=S)[S-].[Mn+2]	4.61 µM (active)	
CC(C)(C)[C@@H](O)[C@@H](Cc1ccc(Cl)cc1)n1cncn1	7.33 µM (active)	
CCCOC(=O)NCCCN(C)C		inactive
COc1c(Cl)ccc(Cl)c1C(=O)O		inactive
CC(C)(c1ccc(O)cc1)c1ccc(O)cc1	37.1 µM (active)	inactive
c1ccc2[nH]c(-c3cscn3)nc2c1	28.6 µM (active)	
c1ccc(Nc2ccccc2)cc1		inactive
COCCO		inactive
COC(=O)CSc1cc(N=c2sc(=O)n3n2CCCC3)c(F)cc1Cl	24 µM (active)	
CCCCCCC(C)OC(=O)COc1nc(F)c(Cl)c(N)c1Cl (stereo not given)		inactive
CCCCOCCOCCOCc1cc2c(cc1CCC)OCO2	5.73 µM (active)	
CCOC(=O)C(C)Oc1ccc(Oc2cnc3cc(Cl)ccc3n2)cc1 (stereo not given)	1.24 µM (active)	
O=C(c1ccccc1)C1CCCCC1		inactive
CCC(C)OC(=O)N1CCCCC1CCO (stereo not given)	50 µM (active)	
Oc1ccc(C(c2ccc(O)cc2)C(Cl)(Cl)Cl)cc1	78.4 µM (active)	
CCCN(CCC)C(=O)SCC		inactive
CCCOC(=O)c1ccc(C(=O)OCCC)nc1		inactive
CC1(C)C(C=C(Cl)Cl)C1C(=O)OCc1cccc(Oc2ccccc2)c1 (stereo not given)		inactive
CCCCOC(=O)[C@@H](C)Oc1ccc(Oc2ccc(C(F)(F)F)cn2)cc1		inactive
O=C(Nc1ccc([N+](=O)[O-])cc1Cl)c1cc(Cl)ccc1O	2.22 µM (active)	

Structure (SMILES)	AC50	outcome
CCN(Cc1c(F)cccc1Cl)c1c([N+](=O)[O-])cc(C(F)(F)F)cc1[N+](=O)[O-]	12.9 µM (active)	
CCOC(=O)NCCOc1ccc(Oc2ccccc2)cc1	81.6 µM (active)	
CCCCCOC(=O)COc1cc(N2C(=O)C3=C(CCCC3)C2=O)c(F)cc1Cl		inactive
N[C@@H](Cc1cc(I)c(Oc2ccc(O)c(I)c2)c(I)c1)C(=O)O	61.6 µM (active)	
CN(C)C(=O)Nc1ccc(Cl)c(Cl)c1	28.7 µM (active)	
CCCN(CCC)c1c([N+](=O)[O-])cc(C(F)(F)F)c(N)c1[N+](=O)[O-]	5.41 µM (active)	
C[C@]12CC[C@@H]3c4ccc(O)cc4C[C@@H](CCCCCCCCCS(=O)CCCC(F)(F)C(F)(F)F)[C@H]3[C@@H]1CC[C@@H]2O (stereo not given in full)	26 µM (active)	
COC(=O)c1ccccc1C(=O)O		inactive
CCSC(=O)N(CC(C)C)CC(C)C		inactive
C#C[C@]1(O)CC[C@H]2[C@@H]3CCC4=CC(=O)CC[C@@H]4[C@H]3CC[C@@]21CC	5.47 µM (active)	
CCNc1nc(N)nc(Cl)n1	6.65 µM (active)	
CCCCC(CC)CN1C(=O)C2C3C=CC(C3)C2C1=O (stereo not given)	92 µM (active)	
OB(O)O		inactive
CSC(=O)c1cccc2nnsc12		inactive
CCCCOC(=O)C(C)Oc1ccc(Oc2ccc(C(F)(F)F)cn2)cc1 (stereo not given)		inactive
N#CSCSc1nc2ccccc2s1		inactive
CCOC(=O)COc1cc(-n2ncc(C(F)(F)F)c(C)c2=O)c(F)cc1Cl		inactive
O=C(c1ccc(O)cc1O)c1ccc(O)cc1O		inactive
CC(=O)S[C@@H]1CC2=CC(=O)CC[C@]2(C)[C@H]2CC[C@@]3(C)[C@@H](CC[C@@]34CCC(=O)O4)[C@H]12	78.3 µM (active)	
